Numbering of substitutions follows the chain as printed. Over roughly 24,000 sequences, “enrichment r” has its median near 0.99; the highest 2% begin near 3.7. The list comes from a sample in which the highest values are over-represented; it also holds similar and randomly drawn sequences.

Drawing on article PMC12136788, this text covers binding signal for 24 molecules.

T1: UNK ZnF1-3 (human, UniProt Q9C0B0 31-174)
T1 sequence: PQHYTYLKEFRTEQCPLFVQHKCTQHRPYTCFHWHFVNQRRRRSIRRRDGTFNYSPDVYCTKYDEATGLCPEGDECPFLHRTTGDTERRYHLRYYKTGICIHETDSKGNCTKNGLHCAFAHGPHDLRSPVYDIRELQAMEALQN

B1: chr12:39756943:39756944:-_ENSG00000139116_ENST00000544797|hu_mus|hu_hu_hu_mus_False|28_58 (ssRNA)
RNA: GGGAGUUCUACAGUCCGACGAUCGGUUUGGCUGUUACCCCCAAGGGAAUCCUGCAAGAGUCUUGUCAGCUUAGAGUCUCUAUAGGGGACAUGGGUGGCUCUCUUGCUCUUGUCUCCCAAGGCGCUGAUUACAUUCCCAAGAGCCAACAGAGGAUUGAGCAUCA
B2: chr8:95500983:95500984:-_ENSG00000164944_ENST00000437199|hu_hu|hu_hu_hu_mus_True|8_88 (ssRNA)
RNA: GGGAGUUCUACAGUCCGACGAUCAGAACACAUCUAUCGAGUAAAGGGAGCGUACAUACGGCCUCUACCACUGCCUCCACUAACAAACUUUCCUCUCGAGCCUCCACUGCCGCUAUUUGUACUAGCCCCAGGAAGGUCCAGGCCCAACAGAGGAUUGAGCAUCA
B3: chr17:90989275:90989276:-_ENSMUSG00000024109_ENSMUST00000160844|mus_mus|motif|central (ssRNA)
RNA: GGGAGUUCUACAGUCCGACGAUCAGAUGUUGUCUUGAAUUGGAAAAAUAGAUGCAUAGAGGUGUAGGCUUGCAAUGUAGCGGAGGCAACAUAGCUCGAUUUGGUCUUGAAGGUGACAGGAUCUGCGAUGAUGUUCCUGAAUCCCAACAGAGGAUUGAGCAUCA
B4: chrX:103214973:103214974:+_ENSMUSG00000031231_ENSMUST00000033582|mus_hu|FALSE|FALSE (ssRNA)
RNA: GGGAGUUCUACAGUCCGACGAUCAACAAUACAGAAAGUGGCUCCACUAGCUAAUACAGCAUUACCGUAUUUGUCAUGAAAAUCAGGUGUACGUUUCUGGUGGCUCUGCCUUGCCAUUGUUUGCUGAAUGCUUCGAACUUGGAGCAACAGAGGAUUGAGCAUCA
B5: chr2:35989780:35989781:-_ENSMUSG00000026889_ENSMUST00000028251|mus_hu|FALSE|FALSE (ssRNA)
RNA: GGGAGUUCUACAGUCCGACGAUCGCAUUCUCCAGGGGAAGAGUUUUGGUUUCUGCUUCCAUCAAUGUCUAUGAAAUACUCGUGGCCUCGGCGUGGUGCUCUCAGCUCAUGCCCGGAAACCAGGUCCCGACGCCGCGGUCAGACCAACAGAGGAUUGAGCAUCA
B6: 37444673_37445709_2339_CDS_ENSMUSG00000026113_ENSMUST00000027287|mouse|control|control (ssRNA)
RNA: GGGAGUUCUACAGUCCGACGAUCGUAGAGCUGCCGCAGGAAGCCACCGUCGUGCAGGCAGUUCCUCAGCUUGAUGAUAAAGCCACAGAUGAGGGCUGUCAGGGUUUGGCAGAAGACGACGUCACGGCGAUACUGCAGGCUGAGCAACAGAGGAUUGAGCAUCA
B7: chr5:106037793:106037794:+_ENSMUSG00000054720_ENSMUST00000067924|mus_hu|motif|central (ssRNA)
RNA: GGGAGUUCUACAGUCCGACGAUCCUUUGUGUACAUUUUGUGUGAAAAGGAAAAAAAAAUAGGAAAGGCAUUAAGACGGCCGGAUUAUUUAUACUGUAUUUGGUAGAAGCGUGUUUCAGUCAAACUUUAACGAAAAAUAAGUUACAACAGAGGAUUGAGCAUCA
B8: chr5:106037793:106037794:+_ENSMUSG00000054720_ENSMUST00000067924|mus_mus|motif|central (ssRNA)
RNA: GGGAGUUCUACAGUCCGACGAUCUGUUGUCUUGUGUGGAAAAGGAAAAAAAAAUAAUAUAGGAAAGGCAUUAGGACGGCCGGAUUCUUUAUAUUGUAUUUGGUAGAAGCAUGUUUCAGUCAUACUCUGAUGAAAAAUAAGUUACAACAGAGGAUUGAGCAUCA
B9: 57185256_57189016_303_CDS_ENSG00000146143_ENST00000607273|human|control|control (ssRNA)
RNA: GGGAGUUCUACAGUCCGACGAUCUUCAUCUUCUAAGUUUUCUCUGUAGGAAAACUUGAGCUUCCGAAGCUCACUCUCCAACUUACUCUGGUAUUGUUCAGUUCCUUUCACAUAGCUCACUCCAAGAUUUUCAACUGAUUUUAACAACAGAGGAUUGAGCAUCA
B10: chrX:119742084:119742085:+_ENSG00000232119_ENST00000371317|hu_hu|FALSE|FALSE (ssRNA)
RNA: GGGAGUUCUACAGUCCGACGAUCAAAAGGAUAUUUGUGAAGUAAUCUUAGGGUUGGAUAAAAAGGCCCUUCUCUUUGUCUAAAAAAGAGUAAUUCUCCAUUUACUGUAAGGAUUUCUAUAUGUUCAUGGCAUCGGACUAUUUUCAACAGAGGAUUGAGCAUCA
B11: chr5:106037793:106037794:+_ENSMUSG00000054720_ENSMUST00000067924|mus_mus|FALSE|FALSE (ssRNA)
RNA: B8 RNA with G77U, G78A, G81U, G82A
B12: chr11:9308113:9308114:-_ENSG00000166471_ENST00000528080|hu_hu|motif|central (ssRNA)
RNA: GGGAGUUCUACAGUCCGACGAUCAUUAGGCAGAAAUGGUGUUAUUCUCAAAAAUAUAAUGUAGUUAAUGAGAUGUUCUCGGUGACGUUCAACCUGCUGUGACCAUUUUACUGCUUUCUCUGUUAGGUAUUUGUAUACAACUGGCAACAGAGGAUUGAGCAUCA
B13: chr14:46222469:46222470:-_ENSMUSG00000037697_ENSMUST00000051310|mus_hu|FALSE|FALSE (ssRNA)
RNA: GGGAGUUCUACAGUCCGACGAUCAUUCUCUGAAACUGAGGUAGGUUCUUUAGCUGGGUUGAGAAAGCUUGGCUUCAUAUGUUCAUAAGGUAAAGGAUUUGAAGUAUUGUACCAGUGGAUCUGGACAGGUGAAAUGUUGCUGUACAACAGAGGAUUGAGCAUCA
B14: chr21:32491406:32491407:-_ENSG00000156299_ENST00000286827|hu_hu|motif|central (ssRNA)
RNA: GGGAGUUCUACAGUCCGACGAUCCAUAGUAUUUUAAACCCUUCUUAGGAAGUGGACAUUGUGACAUGGGAAAAGAAAAAGCGGUAAACCUUUUUUUAAAAAAAAAAAAAAAAUUGAAAGUGCUAUAACUUGUUUUUCUUCUUACAACAGAGGAUUGAGCAUCA
B15: chr14:57521665:57521666:+_ENSMUSG00000021945_ENSMUST00000022511|mus_mus|FALSE|FALSE (ssRNA)
RNA: GGGAGUUCUACAGUCCGACGAUCAACAACGUCAUCAUCAUCUUCUACUGAUGAGUUCUGAAACUUACUAGAUCUAGACACUAAAGGAUUAGGUGGGCCACUAAAUGAAUUUCCUACGUUCGUGAGACUAGUUGCCAUGGCUGUCAACAGAGGAUUGAGCAUCA
B16: chr4:76721835:76721836:+_ENSG00000138768_ENST00000264904|hu_mus|hu_hu_hu_mus_True|58_108 (ssRNA)
RNA: GGGAGUUCUACAGUCCGACGAUCGUUGGCUGGGGUUUUCUGAGACGCUCUGGAAUAUAACUCAUGUUUGCUAAUAAUCCUAGUUUCCUCUAUGAAAUUCUCUUUGCCAAUCCUCUUCUCUAUUAGUUGCUUUAGUUUCUCUUUCAACAGAGGAUUGAGCAUCA
B17: chr12:48362563:48362564:+_ENSG00000134291_ENST00000256686|hu_mus|FALSE|FALSE (ssRNA)
RNA: GGGAGUUCUACAGUCCGACGAUCUCCGUCAAGCCCUUCGAUAGACCCUUGCGGGGGAAACUGUAAUCACUUUGUAUGGGGAAGGAAAAGAAACGCCAAAAACUUUCCAAAAAGCGGGGGUGGGGUGAGGCGGGAGGGGGAGGUCAACAGAGGAUUGAGCAUCA
B18: chr14:76904430:76904431:+_ENSMUSG00000022010_ENSMUST00000022587|mus_mus|mus_mus_mus_hu_True|98_108 (ssRNA)
RNA: GGGAGUUCUACAGUCCGACGAUCUGCUGGAAAAAAAAGAGAGAGGGAAAAAAAGAGGGAACACCAGCAGCCUUGUAUAAGCUAGAUAAAAUCUUCUGGCUUUCCGCAGCCCAGGGAGAAACAGAAAACGGCAGCCCUAAUUUACAACAGAGGAUUGAGCAUCA
B19: chr14:76904430:76904431:+_ENSMUSG00000022010_ENSMUST00000022587|mus_mus|mus_mus_mus_hu_True|38_98 (ssRNA)
RNA: B18 RNA with U27A, G29C, A30C, A36C, G97A, U101G, C104U
B20: chr14:76904430:76904431:+_ENSMUSG00000022010_ENSMUST00000022587|mus_mus|mus_mus_mus_hu_True|48_88 (ssRNA)
RNA: GGGAGUUCUACAGUCCGACGAUCUGCAGCCAAAAACACCCUCGUGGCGGGAGGGAGGGAACACCAGCAGCCUUGUAUAAGCUAGAUAAAACCGCCUGGCUUUCCGCAGCCCAGGGAGAAACAGAAAACGGCAGCCCUAAUUUACAACAGAGGAUUGAGCAUCA
B21: chr14:76904430:76904431:+_ENSMUSG00000022010_ENSMUST00000022587|mus_mus|mus_mus_mus_hu_True|68_68 (ssRNA)
RNA: GGGAGUUCUACAGUCCGACGAUCUGCAGCCAAAAACACCCUCGUGGAAAAAAAGAGGGAACACCAGCAGCCUGGUUUAAGCUAGAUAAAAUCUUCUGGCUUUCCGCAGCCCAGGGAGAAACAGAAAACGGCAGCCCUAAUUUACAACAGAGGAUUGAGCAUCA
B22: chr14:76904430:76904431:+_ENSMUSG00000022010_ENSMUST00000022587|mus_mus|mus_mus_mus_hu_True|98_98 (ssRNA)
RNA: B18 RNA with U27A, G29C, A30C, A36C
B23: chr14:76904430:76904431:+_ENSMUSG00000022010_ENSMUST00000022587|mus_mus|mus_mus_mus_hu_True|88_98 (ssRNA)
RNA: B20 RNA with C38G, C39A, C40G, U41A, C42G, G43A, U44G, C91U, G93U, C94U
B24: chr14:76904430:76904431:+_ENSMUSG00000022010_ENSMUST00000022587|mus_mus|mus_mus_mus_hu_True|48_98 (ssRNA)
RNA: B18 RNA with U27A, G29C, A30C, A36C, U91C, U93G, U94C

This assay addresses T1, UNK ZnF1-3. Nature of the assay: nsRBNS (natural sequence RNA bind-n-seq); RBNS binding buffer (assumed for nsRBNS): 25 mM Tris pH 7.5, 150 mM KCl, 3 mM MgCl2, 0.01% Triton X-100, 500 ug/ml BSA, 20 U/ml SUPERase-In, 4 C; UNK is unkempt and MSI1 is Musashi-1; names of the RNAs are library labels; protein concentration not given here; high values mean tight binding.
Molecule B1 had a binding signal of 0.774 enrichment R.
Molecule B2 returned a binding signal of 1.68 enrichment R.
The same measure for B3: 1.21 enrichment R; for B4: 1.13 enrichment R.
On to B5, for which the binding signal was 0.583 enrichment R.
As to B6, the binding signal stood at 1.01 enrichment R.
In turn, B7 returned a binding signal of 3.77 enrichment R.
As to B8, the binding signal was 5.1 enrichment R.
In turn, B9 had a binding signal of 0.6 enrichment R.
For the molecule B10, the binding signal was 0.455 enrichment R.
Molecule B11 gave a binding signal of 4.57 enrichment R.
In the case of B12, the binding signal is 1.85 enrichment R.
The same measure for B13: 1.5 enrichment R; for B14: 1.34 enrichment R; for B15: 1.09 enrichment R.
The result for B16 reads 0.387 enrichment R; that for B17, 2.36 enrichment R.
As for B18, the binding signal was found to be 3.93 enrichment R.
Molecule B19 registered a binding signal of 4.97 enrichment R.
The result for B20 reads 2.24 enrichment R; that for B21, 2.29 enrichment R; that for B22, 4.46 enrichment R.
On to B23, for which the binding signal turned out to be 3.29 enrichment R.
Take B24: the binding signal worked out at 3.64 enrichment R.
